Test results: the supplement of paper PMC8728848
Only a selection was taken, and the strongest signals are over-represented in it overall.

Tests used:
Assay in all cases: glycan array binding signal (z-score within array); higher = stronger binding
Conditions in all cases: glycan notation: IUPAC condensed, linker removed
[1] = biological target: Fuc(a1-2)Gal(b1-3)GalNAc(b1-3)Gal(a1-4)Gal(b1-4)Glc
Outline: (§1)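 The Consortium for Functional Glycomics database supplied 3228 glycan arrays, of which those lacking an available protein sequence were dropped. The binding signal, a within-array Z-score, was averaged across arrays of the same protein sequence and across linkers. Negative scores can be read as non-binding.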

[2] = biological target: Fuc(a1-2)Gal(b1-3)GlcNAc(b1-3)[Gal(b1-4)GlcNAc(b1-6)]Gal(b1-4)Glc
Outline: as §1

[3] = biological target: Fuc(a1-2)Gal(b1-3)[Fuc(a1-4)]GlcNAc(b1-2)Man(a1-3)[Fuc(a1-2)Gal(b1-3)[Fuc(a1-4)]GlcNAc(b1-2)Man(a1-6)]Man(b1-4)GlcNAc(b1-4)[Fuc(a1-6)]GlcNAc(b1-4)[Fuc(a1-6)]GlcNAc
Outline: as §1

[4] = biological target: Fuc(a1-2)Gal(b1-4)GlcNAc(b1-3)GalNAc
Outline: as §1

[5] = biological target: Fuc(a1-2)Gal(b1-4)GlcNAc(b1-3)[Fuc(a1-2)Gal(b1-4)GlcNAc(b1-6)]GalNAc
Outline: as §1

[6] = biological target: Fuc(a1-2)Gal(b1-4)GlcNAc(b1-3)[Fuc(a1-3)[Gal(b1-4)]GlcNAc(b1-6)]Gal(b1-4)Glc
Outline: as §1

[7] = biological target: Fuc(a1-2)Gal(b1-4)[Fuc(a1-3)]GlcNAc
Outline: as §1

[8] = biological target: Fuc(a1-2)[Gal(a1-3)]Gal(b1-3)GlcNAc(b1-6)GalNAc
Outline: as §1

[9] = biological target: Fuc(a1-2)[Gal(a1-3)]Gal(b1-4)GlcNAc(b1-2)Man(a1-3)[Fuc(a1-2)[Gal(a1-3)]Gal(b1-4)GlcNAc(b1-2)Man(a1-6)]Man(b1-4)GlcNAc(b1-4)GlcNAc
Outline: as §1

[10] = biological target: Fuc(a1-2)[Gal(a1-4)]Gal(b1-4)GlcNAc
Outline: as §1

[11] = biological target: Fuc(a1-2)[GalNAc(a1-3)]Gal(b1-4)GlcNAc(b1-6)GalNAc
Outline: as §1

Gal(a1-3)Gal(b1-3)GlcNAc = biological target: Gal(a1-3)Gal(b1-3)GlcNAc
Outline: as §1

[12] = biological target: Gal(a1-3)Gal(b1-3)GlcNAc(b1-2)Man(a1-3)[Gal(a1-3)Gal(b1-3)GlcNAc(b1-2)Man(a1-6)]Man(b1-4)GlcNAc(b1-4)GlcNAc
Outline: as §1

[13] = biological target: Gal(a1-3)[Gal(a1-4)]Gal(b1-4)GlcNAc
Outline: as §1

Gal(a1-4)GlcNAc = biological target: Gal(a1-4)GlcNAc
Outline: as §1

[14] = biological target: Gal(b1-3)GlcNAc(b1-3)Gal(b1-4)GlcNAc(b1-6)[Gal(b1-3)GlcNAc(b1-3)]Gal(b1-4)Glc
Outline: as §1

[15] = biological target: Gal(b1-3)[Fuc(a1-4)]GlcNAc(b1-2)Man(a1-3)[Gal(b1-3)[Fuc(a1-4)]GlcNAc(b1-2)Man(a1-6)]Man(b1-4)GlcNAc(b1-4)[Fuc(a1-6)]GlcNAc
Outline: as §1

Gal(b1-4)Glc = biological target: Gal(b1-4)Glc
Outline: as §1

Gal(b1-4)Glc6S = biological target: Gal(b1-4)Glc6S
Outline: as §1

[16] = biological target: Gal(b1-4)GlcNAc(b1-3)Gal(b1-3)GlcNAc
Outline: as §1

[17] = biological target: Gal(b1-4)GlcNAc(b1-3)Gal(b1-4)GlcNAc(b1-2)[Gal(b1-4)GlcNAc(b1-3)Gal(b1-4)GlcNAc(b1-6)]Man(a1-6)[Gal(b1-4)GlcNAc(b1-3)Gal(b1-4)GlcNAc(b1-2)Man(a1-3)]Man(b1-4)GlcNAc(b1-4)[Fuc(a1-6)]GlcNAc
Outline: as §1

[18] = biological target: Gal(b1-4)GlcNAc(b1-3)Gal(b1-4)GlcNAc(b1-3)Gal(b1-4)GlcNAc(b1-3)Gal(b1-4)GlcNAc(b1-3)Gal(b1-4)GlcNAc(b1-3)Gal(b1-4)GlcNAc(b1-2)Man(a1-3)[Gal(b1-4)GlcNAc(b1-3)Gal(b1-4)GlcNAc(b1-3)Gal(b1-4)GlcNAc(b1-3)Gal(b1-4)GlcNAc(b1-3)Gal(b1-4)GlcNAc(b1-3)Gal(b1-4)GlcNAc(b1-2)Man(a1-6)]Man(b1-4)GlcNAc(b1-4)GlcNAc
Outline: as §1

[19] = biological target: Gal(b1-4)GlcNAc(b1-3)Gal(b1-4)GlcNAc(b1-3)GalNAc
Outline: as §1

[20] = biological target: Gal(b1-4)GlcNAc(b1-3)[Gal(b1-4)GlcNAc(b1-6)]Gal(b1-4)GlcNAc
Outline: as §1

Gal4S(b1-4)GlcNAc = biological target: Gal4S(b1-4)GlcNAc
Outline: as §1

Gal6S(b1-3)GlcNAc = biological target: Gal6S(b1-3)GlcNAc
Outline: as §1

[21] = biological target: GalNAc(b1-3)Gal(a1-4)Gal(b1-4)GlcNAc(b1-3)Gal(b1-4)Glc
Outline: as §1

GalNAc(b1-4)Gal(b1-4)Glc = biological target: GalNAc(b1-4)Gal(b1-4)Glc
Outline: as §1

GalNAc6S(b1-4)GlcNAc = biological target: GalNAc6S(b1-4)GlcNAc
Outline: as §1

[22] = biological target: GlcNAc(a1-4)Gal(b1-4)GalNAc
Outline: as §1

B1: PX14375F-bfa-539-21-539 (Bacteroides fragilis) (protein)
chain: EDFLQKDPPSSPSQSVFWQKKSDFESALAGTYSVMYSGVFSQIMPCLDGLTDNAIVQHSEGTYGWAKTIAQGDLTPNQGGFVTDIYGNCYKGIARVHILMEQLDQYTGSDISADEKKFMLAQCKALRGYFYSWLYQCYKEVPVVTQSLDLNTMYQPKATRAEVLNRVMTDYDEAISELPDKLYSDSQTSGRFTVSAVKALKARILLFDAYDSNGKAISSKMEEVLTLLQSIKGYSLAARVRDNFISEKQLASPEIMFSVRFLRPNLTHSMDLYYGAWAVLDPTRNMVDAFECTDGKPWGESPLTVRPDESILYGNDDALKKAERAKMFMNRDRRLYESVNHSMMANFVDDGFKDEEVQVNESNNKGPTGFSALKYVQPTDVTPGYSTVSDADIVVLRYAHVLLMIAEAENEAHGATTTALNAINEVRTRSGQPAIEAGISQDDLRERIRNEWRIETCFEGLRYFQLKRWKLMDKRVNGVEDPAYPGYIKVYKPAFEFFPIPQSEIDKAGGVLKQDPAYE
For B1, the “glycan array binding signal (z-score)” value [1] was 1.21, the “glycan array binding signal (z-score)” value [2] was -0.583 and the “glycan array binding signal (z-score)” value [3] was 0.238. For the same binder, the “glycan array binding signal (z-score)” value [4] was 0.334, the “glycan array binding signal (z-score)” value [5] was 0.212 and the “glycan array binding signal (z-score)” value [6] was 0.539. For the same binder, the “glycan array binding signal (z-score)” value [7] was -0.409, the “glycan array binding signal (z-score)” value [8] was -0.329 and the “glycan array binding signal (z-score)” value [9] was 6.22. The “glycan array binding signal (z-score)” value [10] was 2.7, the “glycan array binding signal (z-score)” value [11] was -0.169 and the “glycan array binding signal (z-score)” value (Gal(a1-3)Gal(b1-3)GlcNAc) was -0.042. The “glycan array binding signal (z-score)” value [12] was 2.35, the “glycan array binding signal (z-score)” value [13] was 3.97 and the “glycan array binding signal (z-score)” value (Gal(a1-4)GlcNAc) was -0.504. The “glycan array binding signal (z-score)” value [14] was -0.107, the “glycan array binding signal (z-score)” value [15] was 2.29 and the “glycan array binding signal (z-score)” value (Gal(b1-4)Glc) was -0.577. For the same binder, the “glycan array binding signal (z-score)” value (Gal(b1-4)Glc6S) was 0.083, the “glycan array binding signal (z-score)” value [16] was -0.243 and the “glycan array binding signal (z-score)” value [17] was 5.95. For the same binder, the “glycan array binding signal (z-score)” value [18] was 4.05, the “glycan array binding signal (z-score)” value [19] was 2.44 and the “glycan array binding signal (z-score)” value [20] was 0.637. The “glycan array binding signal (z-score)” value (Gal4S(b1-4)GlcNAc) was -0.679, the “glycan array binding signal (z-score)” value (Gal6S(b1-3)GlcNAc) was -0.321 and the “glycan array binding signal (z-score)” value [21] was -0.311. The “glycan array binding signal (z-score)” value (GalNAc(b1-4)Gal(b1-4)Glc) was 0.504, the “glycan array binding signal (z-score)” value (GalNAc6S(b1-4)GlcNAc) was -0.468 and the “glycan array binding signal (z-score)” value [22] was -0.334.
